Rce1 inh = inhibitors of yeast Ras-converting enzyme | Q03530 | AID 2563 | calls only | yeast membranes, quenched prenylated peptide cleavage fluorescence | 290,000 compounds, 0.27% hits;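 active = fall in fluorescence gain of 50% or more versus controls, with final raw signal at or below 3038400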
ABHD5 PLIN5 PPI = ABHD5-PLIN5 protein interaction inhibition; AID 602281; inhibition, % at 4 µM; 360,000 compounds, 0.78% hits; Split G. princeps luciferase complementation, luminescence, 4 h;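 active = inhibition above the mean inhibition across every tested compound plus 3 SD, cut at about 22% in these data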
Target sequence (Q00G26 whole entry, looked up): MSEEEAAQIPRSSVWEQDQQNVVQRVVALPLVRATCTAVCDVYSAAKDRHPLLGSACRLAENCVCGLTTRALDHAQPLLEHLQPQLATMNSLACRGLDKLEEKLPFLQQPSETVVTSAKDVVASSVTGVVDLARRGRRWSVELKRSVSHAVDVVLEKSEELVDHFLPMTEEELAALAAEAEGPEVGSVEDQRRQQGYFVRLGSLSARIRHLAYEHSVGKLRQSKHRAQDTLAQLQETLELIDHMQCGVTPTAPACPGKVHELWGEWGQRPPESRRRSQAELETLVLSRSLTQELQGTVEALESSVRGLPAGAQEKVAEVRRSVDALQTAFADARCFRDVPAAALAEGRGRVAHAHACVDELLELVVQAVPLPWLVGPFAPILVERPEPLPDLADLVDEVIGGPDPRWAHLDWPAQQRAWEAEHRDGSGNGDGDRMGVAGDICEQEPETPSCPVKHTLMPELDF
Target sequence (Q8WTS1 whole entry, looked up): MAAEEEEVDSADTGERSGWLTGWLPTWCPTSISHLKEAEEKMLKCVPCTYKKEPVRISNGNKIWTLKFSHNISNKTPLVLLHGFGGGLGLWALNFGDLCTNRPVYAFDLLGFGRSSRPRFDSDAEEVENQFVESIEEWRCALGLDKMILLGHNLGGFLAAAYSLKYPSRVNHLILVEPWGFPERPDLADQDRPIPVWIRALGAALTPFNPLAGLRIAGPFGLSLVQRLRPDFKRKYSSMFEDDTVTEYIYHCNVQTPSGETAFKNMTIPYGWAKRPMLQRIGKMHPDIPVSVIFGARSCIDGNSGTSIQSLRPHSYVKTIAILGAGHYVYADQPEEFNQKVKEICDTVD
Platelet DG rel = modulates dense granule release in human platelets; human platelet-rich plasma, SFLLRN dense granule ATP release, luminescence; 300,000 compounds, 0.22% hits; AID 1663; inhibition, %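 (compounds screened at 7.5 µM in platelet-rich plasma)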;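 active = mean replicate score, as percent of positive control, at or above 50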
Exocytosis inh = blocks lytic granule exocytosis; 360,000 compounds, 0.66% hits; AID 651702; TALL-104 LAMP-1 surface exposure, flow cytometry; cells stimulated with thapsigargin and PMA; inhibition, % at 10 µM;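 active = inhibition above about 55%, limit read from the data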
PfM18AAP inh = blocks P. falciparum M18 aspartyl aminopeptidase. recombinant PfM18AAP, H-Glu-NHMec fluorogenic cleavage. inhibition, % at 7.35 µM. 290,000 compounds, 1.2% hits;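 active = inhibition above the campaign mean inhibition over all tested compounds plus 3 SD, cut at about 28% in these data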
Granule exo CP1 = lytic granule exocytosis inhibition; shares compounds with Exocytosis inh; TALL-104 cells, LAMP-1 externalization, flow cytometry; stimulated with PMA plus thapsigargin; inhibition, % at 10 µM; 1,500 compounds, 11% hits; in the data active = inhibition above about 60%
Each line names hits and unclear results; the compound was inactive in the other large screens (follow-up assays come after a bar, where shown). In the library only some 2.6% were active in any assay of this set; here they are far more common.

COc1ccc(-c2nc(N)nc(C)c2-c2ccc(Cl)cc2)c(O)c1	Exocytosis inh 61 | Granule exo CP1 inactive
O=C(NCc1ccccc1)c1cc(C2COCCN2C(=O)C2CC2)on1 (stereo not given)	none (no result: Rce1 inh, Platelet DG rel, PfM18AAP inh)
Cc1cccn2c(=O)c3cc(C(=O)NC4CCCC4)c(=N)n(CCc4ccccc4)c3nc12	Exocytosis inh 69 | Granule exo CP1 inactive
Cc1ccc(Cn2ccc(NC(=O)c3cc(-c4ccc(Br)cc4)on3)n2)cc1	none
COc1ccc(C(=O)Nc2ccc3[nH]ccc3c2)cc1OC	none (no result: PfM18AAP inh)
CCCN(CC(=O)Nc1ccccc1OC)C(C)C(=O)NC(C)CCc1ccccc1 (stereo not given)	Exocytosis inh 70 | Granule exo CP1 inactive
CCCCN(Cc1ccccc1)C1CCN(Cc2ccccc2)CC1	Exocytosis inh 68 | Granule exo CP1 inactive
CCN1C(=O)N[C@@H](c2cccc(C(F)(F)F)c2)[C@@H](C(=O)OC)[C@H]1C	Exocytosis inh 101 (no result: PfM18AAP inh) | Granule exo CP1 inactive
CN(C)C(CNC(=O)c1ccc2c(=O)n(-c3ccccc3F)c(=S)[nH]c2c1)Cc1ccccc1 (stereo not given)	none
COc1cccc(C(=O)COc2ccccc2N2C(=O)C3C4C=CC(C4)C3C2=O)c1 (stereo not given)	none
CN1C(=O)C(CC(=O)NCCc2ccccc2)N(NC(=O)c2cccc(F)c2)C1=S (stereo not given)	none
O=C1CC(c2ccccc2)Cc2nc3nc(C(F)(F)F)nn3cc21 (stereo not given)	none
CNc1ccc(Br)cc(C(=O)/C=C/c2cccc(OC)c2OC)c1=O	none
Cc1cc(-c2ccccc2)nc2cc(C(=O)N(Cc3ccccc3)Cc3ccccc3)nn12	Exocytosis inh 80 | Granule exo CP1 inactive
CCn1c(=O)c2cc(C(=O)NCCC(C)C)sc2c2ccccc21	Exocytosis inh 71 | Granule exo CP1 inactive
Cc1ccnc(NC(=O)CNC(=O)COc2ccccc2)c1	none (no result: PfM18AAP inh)
COc1ccc(Nc2nc(N3CCN(S(=O)(=O)N(C)C)CC3)nc3ccccc23)cc1	Exocytosis inh 81 | Granule exo CP1 inactive
CCOC(=O)c1nc(S(C)(=O)=O)ncc1N1CCOCC1	none
CC(=O)Nc1ccc(NC(=O)CSc2nnc(-c3ccco3)o2)cc1	none
Cc1ccc(NC(=O)CSc2nnc3ccccn23)cc1S(=O)(=O)N1CCOCC1	Exocytosis inh 81 | Granule exo CP1 inactive
CCOC(=O)C1=C(CCc2ccccc2)NC(=O)NC1c1cccc([N+](=O)[O-])c1 (stereo not given)	Exocytosis inh 94 | Granule exo CP1 inactive
CCOC(=O)c1c(-c2ccccc2)oc2ccc(OCC(O)CN(C)C)cc12 (stereo not given)	Exocytosis inh 84 | Granule exo CP1 inactive
CC1CCc2c(sc(NC(=O)c3ccccc3C(=O)O)c2C#N)C1 (stereo not given)	none
CCOc1cc(C2C3=C(CCCC3=O)N(CCC(=O)O)C3=C2C(=O)CCC3)ccc1OS(=O)(=O)c1ccc(C)cc1	none
COc1ccccc1C(=O)Nc1c(C(=O)N(CCN(C)C)Cc2ccco2)oc2ccccc12	ABHD5 PLIN5 PPI 22, Exocytosis inh 66 | Granule exo CP1 inactive
Cc1ccc(-c2nc(C(=O)NCCCN3CCOCC3)cc3c2[nH]c2ccccc23)cc1	Exocytosis inh 56 | Granule exo CP1 inactive
Cc1cccc2nc(CSc3nc4cc([N+](=O)[O-])ccc4s3)cn12	none
CCOc1ccc(S(=O)(=O)n2cc(-c3ccc(F)cc3)c(N)n2)cc1	Exocytosis inh 74 | Granule exo CP1 inactive
Oc1cc(Br)ccc1C=Nc1ccc(N2CCCCC2)cc1	Exocytosis inh 65 | Granule exo CP1 inactive
CCOc1ccc(S(=O)(=O)n2cc(-c3ccccc3)c(N)n2)cc1	Exocytosis inh 67 | Granule exo CP1 inactive
Cc1ccc(OC(C)C)c(CN(CCO)CCO)c1	none
CC(=O)c1c(C)[nH]c(C(=O)NCc2cccc(Cl)c2)c1C	none
OC(CCN1CCC2CCC(C2)C1)c1ccc(Br)cc1 (stereo not given)	Exocytosis inh 59 (no result: Rce1 inh, Platelet DG rel, PfM18AAP inh) | Granule exo CP1 inactive
COc1ccc(-c2cc([C@H]3[C@H]4C=CC[C@@H](C)[C@@H]4C(=O)N3Cc3ccccc3)ccc2F)cc1	Exocytosis inh 57 (no result: PfM18AAP inh) | Granule exo CP1 inactive
O=C(NC(=S)NC1C2CC3CC(C2)CC1C3)c1ccccc1 (stereo not given)	none
N#Cc1nc(-c2ccc(OCc3ccccc3)cc2)oc1NCCCn1ccnc1	Exocytosis inh 81 | Granule exo CP1 inactive
Cc1cc(C)n(-c2nc(SCCN(C)C)c3c4c(sc3n2)CCCC4)n1	Exocytosis inh 70 | Granule exo CP1 inactive
COc1ccc(-n2c(=O)cc(N3CCN(c4ccccc4)CC3)[nH]c2=O)cc1	none
Cc1ccc2c(Cl)cc(Cl)c(OCc3c(C)noc3C)c2n1	Exocytosis inh 59 | Granule exo CP1 inactive
CCOC(=O)CC1OC(=O)c2cc3c(cc21)C(=O)OC3CC(=O)OCC (stereo not given)	none
COc1cc(C(=O)Nc2ccc(S(=O)(=O)N3CCOCC3)cc2)c([N+](=O)[O-])cc1OC	Exocytosis inh 74 (no result: Rce1 inh) | Granule exo CP1 inactive
CCOC(=O)c1cnc2ccc(OCC)cc2c1N(C)Cc1ccccc1	Exocytosis inh 102 | Granule exo CP1 79
CCOc1ccc2nc(C)cc(Nc3cccc([N+](=O)[O-])c3)c2c1	Exocytosis inh 90 | Granule exo CP1 80
COc1ccc(OC)c(Nc2nc(-c3ccncc3)nc3ccccc23)c1	Exocytosis inh 83 | Granule exo CP1 inactive
COc1ccc(N2CCN(S(=O)(=O)CCNC(=O)C(C)Oc3ccccc3)CC2)cc1 (stereo not given)	none (no result: PfM18AAP inh)
CC(=O)NS(=O)(=O)c1ccc(NC(=O)c2ccc3c(c2)NC(=O)CS3)cc1	none (no result: Rce1 inh, Platelet DG rel, PfM18AAP inh)
O=C(COC(=O)c1ccccc1NC(=O)c1ccccc1)c1cccc([N+](=O)[O-])c1	none
Cc1ccc2nc3c(cc(C(=O)NCCc4ccccc4)c(=N)n3CCCN3CCOCC3)c(=O)n2c1	Exocytosis inh 80 | Granule exo CP1 inactive
CCOc1ccc(NC(=O)c2ccc(F)cc2F)cc1	Exocytosis inh 62 (no result: PfM18AAP inh) | Granule exo CP1 inactive
CCOC(=O)c1ccc(S(=O)(=O)Nc2cc(C(=O)O)ccc2Cl)cc1	none
COc1ccc(NC(=O)c2c(C)nn(Cc3ccccc3)c2C)cc1S(=O)(=O)N(C)C	Exocytosis inh 71 | Granule exo CP1 inactive
COc1ccc(Nc2nc(-c3sc(C)nc3C)cs2)cc1	Exocytosis inh 82 | Granule exo CP1 inactive
CCOC(=O)C1=C(C)N(c2ccccc2)C(=O)C1	Exocytosis inh 100 | Granule exo CP1 inactive
COc1cc(C(c2c(C)[nH][nH]c2=O)c2c(C)[nH][nH]c2=O)cc([N+](=O)[O-])c1O	none
Cc1csc2sc(-c3ccnc(SCC(=O)NCc4ccccc4)n3)c(C)c12	Exocytosis inh 66 | Granule exo CP1 inactive
COc1cc(/C=N/Nc2nn3cnnc3c3ccccc23)ccc1O	none
Cc1cc(C)c(C)c(S(=O)(=O)Nc2cccc(-n3cnnn3)c2)c1C	Exocytosis inh 60 | Granule exo CP1 inactive
CC(=O)N(C)c1ccc(N=C2C(=O)Nc3ccccc32)cc1	none
